Screening results as filed in PubChem.
JMJD2A Tudor: qHTS Assay for Inhibitors of JMJD2A-Tudor Domain; 390,000 compounds, 4.4% hits; Lysine-specific demethylase 4A (Homo sapiens), O75164; Potency, µM (top dose mostly 114 µM), inactives show at the highest dose activity change, negative = inhibition, hits mostly inhibitors; AlphaScreen JMJD2A-Tudor / H3K4me3 peptide binding; further: on the % scale 0 is the no-effect control and ±100 the full control effect; nearly all actives have a fitted effect of over 50% in size
BAZ2B inh: qHTS Assay for Inhibitors of BAZ2B; Potency, µM (top dose mostly 114 µM), without a hit: at the highest dose activity change, negative = inhibition, most hits filed as inhibitors; AlphaScreen BAZ2B-H3K14Ac peptide displacement; 360,000 compounds, 4.4% hits; further: on the % scale 0 is the no-effect control and ±100 the full control effect; nearly all actives have a fitted effect of over 60% in size
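Complex of BAZ2B and biotin-H3K14Ac (50 nM apiece) forms over 30 min at RT, then faces library compounds up to 110 uM for another 30 min; AlphaScreen beads added, 20 min dark incubation, luminescence read.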
G9a inh: qHTS Assay for Inhibitors of Histone Lysine Methyltransferase G9a | Histone-lysine N-methyltransferase EHMT2 (Homo sapiens), Q96KQ7 | Potency, µM (titrated, usually from 102 µM), inactives show top-dose activity, negative = inhibition, most hits filed as inhibitors | G9a H3K9 monomethylation, AlphaScreen, 2 h | 350,000 compounds, 8.8% hits; further: on the % scale 0 is the no-effect control and ±100 the full control effect; nearly all actives have a fitted effect of over 75% in size
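Readings reflect AlphaScreen signal from monomethyl-H3K9 antibody detection. HMT at 20 nM; substrate b-H3K9 500 nM; cofactor SAM 20 uM; 2 h RT reaction; compounds tested as titrations in qHTS with 15 min preincubation.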
HP1b binding inh: HTS for Inhibitors of HP1-beta Chromodomain Interactions with Methylated Histone Tails. 390,000 compounds, 0.56% hits. Chromobox protein homolog 1 (Homo sapiens), P83916. AlphaScreen HP1-beta / biotin-H3K9me3 peptide binding. AID 540317, 2011. Potency, µM (titrated, usually from 114 µM), without a hit: top-dose activity change, negative = inhibition, most hits filed as inhibitors; further: nearly all actives have a fitted effect of over 70% in size
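HP1-beta protein (50 nM final) preincubated 30 min at room temperature with biotinylated H3(1-18)K9me3 peptide (50 nM) in PBS pH 7.4, 0.01% Tween-20, then compound added for 30 min. AlphaScreen streptavidin donor/nickel chelate acceptor beads (10 ug/mL final), 30 min dark, luminescence read.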
Sfp PPTase inh: qHTS Assay for Inhibitors of Bacillus subtilis Sfp phosphopantetheinyl transferase (PPTase); Potency, µM, for the others: largest response in the series, negative = inhibition, most hits filed as inhibitors; AID 1490, 2009; 310,000 compounds, 3.5% hits; 4'-phosphopantetheinyl transferase ffp (Bacillus subtilis), Q9F4F7; Biochemical Sfp PPTase activity, qHTS;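 further: the enzyme is Sfp with the accession as filed and its product quenches rhodamine fluorescence; 0% = enzyme reaction without inhibitor and -100% = no enzyme wells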
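With Hepes-Na pH 7.6 buffer containing 10 mM MgCl2, Sfp (15 nM) modified BHQ-2-YbbR (12.5 uM) using rhodamine-CoA (5 uM). Two reads 30 minutes apart at 525/598 nm yielded each well's rate.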
L3MBTL1 inh: qHTS Assay for the Inhibitors of L3MBTL1. AlphaScreen L3MBTL1–H3K9me1 peptide binding. Potency, µM (highest dose often 57.1 µM), inactives show top-dose activity, negative = inhibition, most hits filed as inhibitors. 230,000 compounds, 0.66% hits. AID 485360, 2010; further: on the % scale 0 is the no-effect control and ±100 the full control effect; nearly all actives have a fitted effect of over 60% in size
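AlphaScreen proximity signal between nickel-chelate acceptor and streptavidin donor beads (final 10 ug/mL) reports binding of 50 nM L3MBTL1 to 75 nM biotin-H3 K9me1 peptide; complex incubated with compounds 30 min at room temperature; cefsulodin titration as control.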
Active calls of the source: *; u = inconclusive; x = no result given; ! = a repeat was not active; [ ] = dose if it differs, or a comment. Sampled rows, rich in hits. Any-hit rate of the full collection: about 12%. The call rests on the fitted dose curve; in most records, active means well fitted curve in the direction sought with a large enough effect; inconclusive means small, poorly fitted or top-dose-only effect, or another doubt; inactive means no such curve, though single readings can be large; an effect the other way counts as inactive or inconclusive. Potency means the concentration at half of the fitted maximal effect.

SMILES | JMJD2A Tudor | BAZ2B inh | G9a inh | HP1b binding inh | Sfp PPTase inh | L3MBTL1 inh
COc1ccc2oc(C(=O)OCC(=O)N3CCN(S(=O)(=O)c4ccccc4)CC3)c(C)c2c1 | -18% | 7% | 50µM* | 20% | x | -19%
COc1cccc(CN2CCNC(=O)C2CC(=O)NCCn2ccc3ccccc32)c1OC (stereo unspecified) | u | u | 40µM* | 12% | 1% | -17%
COc1ccc(/C=C/C(=O)Nc2ccc3nc(N4CCC(C)CC4)cc(C)c3c2)cc1OC | u | -31% | u | u | x | x
Oc1cccc2ccc(Nc3ccccn3)nc12 | 18µM* | 5µM* | u | 29% | -5% | u
O=C1/C(=C\c2ccncc2)CCc2ccccc21 | -20% | -9% | 12%[2.33 µM] | 41% | x | -6%
CCOc1cccc(CNC(=O)c2ccc(N3CCCC3)c(NC(=O)NCc3ccc(F)cc3)c2)c1 | -2% | -11% | 1%[12.7 µM] | 28% | x | x
CC(C)=CCC/C(C)=C/CO/N=C1/C[C@@H](O)[C@@H](O)[C@@H]2[C@@H]3C(=O)N(C[C@@H]4CCCO4)C(=O)[C@H]3CC[C@@H]12 | x | x | x | x | 15% | x
CCOc1ccc(C(=O)NCC(=O)OCc2cc(C(C)=O)ccc2OC)cc1 | -4% | 8% | 45µM* | 5% | -7% | 0%
COC(=O)c1ccccc1NC(=O)N1CCC(n2c(C)nc3cccnc32)CC1 | -9% | -14% | 8%[59 µM] | 12% | x | x
COc1ccc(Br)cc1CNC(=O)Cn1nc(C)n2c(cc3cc(F)ccc32)c1=O | 5% | 0% | 1%[59 µM] | 30% | x | x
COc1ccc(O)c(C2Nc3ccccc3C(=O)N2Cc2ccccc2)c1 (stereo unspecified) | 79µM* | x | x | x | x | x
Cc1cccc(-n2c(SCC(=O)Nc3ccc(C)c(C)c3)nc3n[nH]c(C)c3c2=N)c1 | -10% | 4% | -4%[59 µM] | 29% | x | x
COc1ccc(-c2nc(-c3ccccc3)c(NC(C)(C)C)o2)cc1 | x | x | x | x | -2% | x
CC(=O)C1=C(O)C(=O)N(Cc2ccccc2)C1c1ccccc1F (stereo unspecified) | -20% | -35% | u | 26% | 16% | x
Brc1ccc(CSc2nnc(-c3ccccn3)n2Cc2ccco2)cc1 | -33% | u | 50µM* | 26% | -25% | -13%
Cn1nnnc1SCC1=C(C(=O)O)N2C(=O)C(NC(=O)C(OC=O)c3ccccc3)C2SC1 (stereo unspecified) | x | x | -34%[2.33 µM] | x | -73% | x
Cc1ccc2cc(C3CC(c4ccco4)=NN3C(=O)CCC(=O)O)c(Cl)nc2c1 (stereo unspecified) | 22µM* | -9% | u | u | 0% | -6%
CCOC(=O)C=C(C(=O)OCC)C(=O)OCC | -7% | -3% | 13µM* | u | 18µM* | 4%
COc1cc(/C=C2\C(=O)NN(c3ccc(C)cc3)C2=O)cc([N+](=O)[O-])c1O | u | 40µM* | 14µM* | u | -11% | -18%
COc1ccc(NC(=O)CCCN2C(=O)/C(=C\c3ccco3)SC2=S)cc1 | -29% | u | -7%[59 µM] | -13% | u | -22%
Cc1ccccc1C(=O)N1CCC(C(=O)Nc2ccccc2N2CCCC2)CC1 | -28% | 1% | 50µM* | -4% | x | -8%
CSC(=S)N/N=C/c1ccccc1 | u | 13µM* | -1% | -4% | 8% | -29%
CSc1nsc(/C=C/Nc2ccc(O)cc2C)c1C#N | 50µM* | 40µM* | 7.9µM* | -34% | -78% | -30%
COc1ccc2c(c1)C(=O)[C@@H](OC(=O)NS(=O)(=O)c1ccc(F)cc1)[C@H](c1ccc(OC)c(Br)c1)O2 | x | x | x | x | -5% | x
CCOC(=O)C1CCN(C(=O)Cn2c(=O)oc3cc(S(=O)(=O)N4CCC(C)CC4)ccc32)CC1 | -18% | -4% | 6%[59 µM] | 35% | x | x
SMILES | JMJD2A Tudor | BAZ2B inh | G9a inh | HP1b binding inh | Sfp PPTase inh | L3MBTL1 inh
CN(C)CCOC(=O)c1ccc2[nH]c3c(c2c1)CSCC3 | -31% | -24% | 28µM* | u | 2% | x
Cc1ccc(NC(=O)CSc2nnc(-c3ccco3)c(-c3ccco3)n2)cc1 | 56µM* | 32µM* | u | u | 8.9µM* | 20µM*
COc1ccc(C2C(C(=O)c3cccs3)=C(O)C(=O)N2c2nncs2)cc1 (stereo unspecified) | u | u | 45µM* | 0% | -28% | -7%
CC(=O)N[C@@H](CSC/C=C(\C)CCC=C(C)C)C(=O)O | x | x | 33%[59 µM] | x | 45µM*! | x
O=C(NCc1ccco1)Nc1ccccc1Cl | -18% | 5% | 6%[12.7 µM] | 16% | 9% | 1%[11.4 µM]
O=S(=O)(c1ccc(NC(=S)NCc2ccco2)cc1)N1CCCCC1 | -31% | -38% | 56µM* | -7% | 9% | -18%
CCCNC(=O)Cn1nc(-c2ccc(F)cc2)c2cnc3ccc(F)cc3c21 | -17% | -35% | -2%[59 µM] | -1% | x | x
COc1ccc(N2Cc3ccccc3C2=NC(=O)c2cccc([N+](=O)[O-])c2)cc1 | -22% | u | 20µM* | 4% | 4% | 1%
Cc1c(P(=S)(c2ccccc2)c2ccccc2)c2ccccc2n1C(=O)Cc1ccccc1 | -7% | x | x | x | x | x
O=C1Nc2ccccc2OC1CC(=O)N1CCOCC1 (stereo unspecified) | -5% | 0% | -10% | 47% | -14% | x
COc1ccc(CNCCCSc2nnnn2C)c(OC)c1 | -2% | 3% | -2%[59 µM] | 49% | x | x
Cc1ccc(-c2cn(-c3ccccc3)c(=S)[nH]2)cc1C | u | 32µM* | 45µM* | u | -24% | x
Nc1ccccc1NC1=CC(=O)CC(c2ccco2)C1 (stereo unspecified) | -26% | -2% | 10µM* | 3% | 8.9µM* | -10%[11.4 µM]
Cc1oc(-c2cccc(Cl)c2)nc1CN1CCCC(C(=O)N2CCN(c3ccc(F)cc3)CC2)C1 (stereo unspecified) | 40µM* | 10µM* | 18µM* | u | x | x
O=C(Cn1c(=O)nc(-c2ccccc2)c2ccccc21)NCCc1ccc(Cl)cc1 | 1% | -1% | 18%[59 µM] | 41% | x | x
COc1cc2cc(C(c3nnnn3C3CCCC3)N3CCCCC3)c(=O)[nH]c2cc1OC (stereo unspecified) | -13% | -3% | -47%[12.7 µM] | 29% | 5% | x
Cc1ccc(S(=O)(=O)Nc2ccccc2-c2ccccc2)cc1 | 17% | 14% | 121% | 50% | 3% | 7%
COc1ccc2nc(C)cc(Nc3ccc(N4CCOCC4)cc3)c2c1 | u | u | u | -14% | -4% | x
Cc1cc(C)n2ncc(C(=O)Nc3ccccc3)c2n1 | -14% | x | x | x | x | x
Cc1ccc2nc(SCC(=O)NC3CC3)[nH]c2c1 | -5% | -26% | 20% | 16% | -3% | x
